In PubChem BioAssay AID1159580 (chemical genetic matrix, 2015):
Out of some 5,500 compounds screened, about 2,000 (36%) were called active. Not shown: some 18% with an inconclusive outcome. No stated cut-off is given here; in the data, active means normalized growth mostly below about 0.91 (no sharp cut-off); inconclusive means no clear call, values can overlap the other calls; inactive means mostly above about 0.92. The list shows a part of the results.

Assay: chemical genetic growth profiling, strain panel (AID 1159580);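 further: tested at 20 µM; growth read once vehicle control cultures reached saturation at 30 °C; 1 = growth at the plate median or of vehicle wells; lower values mean less growth of the strain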
Settings: growth OD

Measured: normalized growth

CC(=O)OCC(=O)[C@@]12OC3(CCCC3)O[C@@H]1CC1C3CCC4=CC(=O)C=C[C@]4(C)[C@@]3(F)[C@@H](O)C[C@@]12C (some centres not stated)
inactive: S. cerevisiae deletion strains, locus YJR075W, strain HOC1, active compounds read low 1.01 | S. cerevisiae deletion strains, locus YKL009W, strain mrt4, active compounds read low 0.967 | S. cerevisiae deletion strains, locus YKL068W, active compounds read low 0.991 | S. cerevisiae deletion strains, locus YKL085W, strain MDH1 (second series), active compounds read low 0.994 | S. cerevisiae deletion strains, locus YKL085W, strain MDH1, active compounds read low 0.994 | S. cerevisiae deletion strains, locus YKL160W, strain elf1, active compounds read low 1.01 | S. cerevisiae deletion strains, locus YKL190W, strain CNB1, active compounds read low 0.997 | S. cerevisiae deletion strains, locus YKR001C, strain vps1, active compounds read low 0.985 | S. cerevisiae deletion strains, locus YKR026C, strain gcn3, active compounds read low 1.02 | S. cerevisiae deletion strains, locus YKR091W, strain srl3, active compounds read low 1.01 | S. cerevisiae deletion strains, locus YLL001W, strain dnm1, active compounds read low 1 | S. cerevisiae deletion strains, locus YLL026W, active compounds read low 1.01 | S. cerevisiae deletion strains, locus YLL041C, strain sdh2, active compounds read low 1.02 | S. cerevisiae deletion strains, locus YLR027C, strain aat2, active compounds read low 1.01 | S. cerevisiae deletion strains, locus YLR039C, strain RIC1, active compounds read low 0.94 | S. cerevisiae deletion strains, locus YLR058C, strain SHM2, active compounds read low 1.01 | S. cerevisiae deletion strains, locus YLR102C, strain apc9, active compounds read low 0.992 | S. cerevisiae deletion strains, locus YLR113W, strain HOG1, active compounds read low 0.989 | S. cerevisiae deletion strains, locus YLR221C, strain rsa3, active compounds read low 1.01 | S. cerevisiae deletion strains, locus YLR258W, strain gsy2, active compounds read low 1.02 | S. cerevisiae deletion strains, locus YLR262C, strain YPT6 (second series), active compounds read low 1 | S. cerevisiae deletion strains, locus YLR262C, strain YPT6, active compounds read low 0.961 | S. cerevisiae deletion strains, locus YLR268W, strain sec22, active compounds read low 0.958 | S. cerevisiae deletion strains, locus YLR320W, strain mms22, active compounds read low 1.02 | S. cerevisiae deletion strains, locus YLR330W, strain CHS5, active compounds read low 1.01 | S. cerevisiae deletion strains, locus YLR342W, strain FKS1 (second series), active compounds read low 1.05 | S. cerevisiae deletion strains, locus YLR342W, strain FKS1, active compounds read low 1.02 | S. cerevisiae deletion strains, locus YLR357W, strain rsc2, active compounds read low 1.04 | S. cerevisiae deletion strains, locus YLR370C, strain arc18, active compounds read low 1.02 | S. cerevisiae deletion strains, locus YLR371W, strain rom2, active compounds read low 0.984 | S. cerevisiae deletion strains, locus YLR384C, strain iki3, active compounds read low 1.01 | S. cerevisiae deletion strains, locus YLR418C, strain cdc73, active compounds read low 0.944 | S. cerevisiae deletion strains, locus YML016C, strain PPZ1, active compounds read low 1.02 | S. cerevisiae deletion strains, locus YML032C, strain rad52, active compounds read low 0.968 | S. cerevisiae deletion strains, locus YML120C, strain ndi1, active compounds read low 1.02 | S. cerevisiae deletion strains, locus YML124C, strain tub3, active compounds read low 0.988 | S. cerevisiae deletion strains, locus YMR058W, strain fet3, active compounds read low 1.02 | S. cerevisiae deletion strains, locus YMR078C, strain ctf18, active compounds read low 1 | S. cerevisiae deletion strains, locus YMR125W, strain sto1, active compounds read low 1.03 | S. cerevisiae deletion strains, locus YMR129W, active compounds read low 1.02 | S. cerevisiae deletion strains, locus YMR205C, strain PFK2, active compounds read low 1.02 | S. cerevisiae deletion strains, locus YMR223W, strain ubp8, active compounds read low 1.01 | S. cerevisiae deletion strains, locus YMR231W, strain pep5, active compounds read low 1.01 | S. cerevisiae deletion strains, locus YMR263W, strain SAP30, active compounds read low 1.01 | S. cerevisiae deletion strains, locus YMR307W, strain GAS1, active compounds read low 1.11 | S. cerevisiae deletion strains, locus YNL067W, strain RPL9B, active compounds read low 1 | S. cerevisiae deletion strains, locus YNL071W, strain lat1, active compounds read low 1.01 | S. cerevisiae deletion strains, locus YNL128W, strain TEP1, active compounds read low 1.03 | S. cerevisiae deletion strains, locus YNL153C, strain GIM3, active compounds read low 0.996 | S. cerevisiae deletion strains, locus YNL183C, strain NPR1, active compounds read low 0.954 | S. cerevisiae deletion strains, locus YNL209W, strain ssb2, active compounds read low 1.01 | S. cerevisiae deletion strains, locus YNL233W, strain BNI4, active compounds read low 1.01 | S. cerevisiae deletion strains, locus YNL248C, strain rpa49, active compounds read low 0.978 | S. cerevisiae deletion strains, locus YNL250W, strain rad50, active compounds read low 0.994 | S. cerevisiae deletion strains, locus YNL271C, strain bni1, active compounds read low 0.984 | S. cerevisiae deletion strains, locus YNL298W, strain CLA4, active compounds read low 0.982 | S. cerevisiae deletion strains, locus YNL307C, strain MCK1, active compounds read low 0.992 | S. cerevisiae deletion strains, locus YNL322C, strain KRE1 (second series), active compounds read low 1.03 | S. cerevisiae deletion strains, locus YNL322C, strain KRE1, active compounds read low 1.01 | S. cerevisiae deletion strains, locus YNR049C, strain mso1, active compounds read low 1.03 | S. cerevisiae deletion strains, locus YNR052C, strain pop2, active compounds read low 0.99 | S. cerevisiae deletion strains, locus YOL006C, strain TOP1, active compounds read low 1.01 | S. cerevisiae deletion strains, locus YOL012C, strain htz1 0.599 | S. cerevisiae deletion strains, locus YOL147C, strain pex11, active compounds read low 1 | S. cerevisiae deletion strains, locus YOR001W, strain rrp6, active compounds read low 1.02 | S. cerevisiae deletion strains, locus YOR061W, strain CKA2, active compounds read low 1.01 | S. cerevisiae deletion strains, locus YOR069W, strain VPS5, active compounds read low 1.01 | S. cerevisiae deletion strains, locus YOR070C, strain gyp1, active compounds read low 1.02 | S. cerevisiae deletion strains, locus YOR080W, strain dia2, active compounds read low 1.04 | S. cerevisiae deletion strains, locus YOR083W, strain WHI5, active compounds read low 0.998 | S. cerevisiae deletion strains, locus YOR106W, strain vam3, active compounds read low 1.01 | S. cerevisiae deletion strains, locus YOR136W, strain idh2, active compounds read low 0.981 | S. cerevisiae deletion strains, locus YOR144C, strain elg1, active compounds read low 0.991 | S. cerevisiae deletion strains, locus YOR184W, strain ser1, active compounds read low 0.983 | S. cerevisiae deletion strains, locus YOR231W, strain MKK1, active compounds read low 0.963 | S. cerevisiae deletion strains, locus YOR265W, strain rbl2, active compounds read low 1.02 | S. cerevisiae deletion strains, locus YOR270C, strain vph1, active compounds read low 0.921 | S. cerevisiae deletion strains, locus YOR290C, strain snf2, active compounds read low 1.01 | S. cerevisiae deletion strains, locus YOR316C, strain cot1, active compounds read low 1 | S. cerevisiae deletion strains, locus YPL051W, strain arl3, active compounds read low 1.02 | S. cerevisiae deletion strains, locus YPL055C, strain LGE1, active compounds read low 1.01 | S. cerevisiae deletion strains, locus YPL078C, strain atp4, active compounds read low 1.01 | S. cerevisiae deletion strains, locus YPL106C, strain sse1, active compounds read low 1.1 | S. cerevisiae deletion strains, locus YPL240C, strain hsp82, active compounds read low 1.01 | S. cerevisiae deletion strains, locus YPL241C, strain CIN2, active compounds read low 1.01 | S. cerevisiae deletion strains, locus YPL256C, strain CLN2, active compounds read low 0.975 | S. cerevisiae deletion strains, locus YPR119W, strain clb2, active compounds read low 0.982 | S. cerevisiae deletion strains, locus YPR141C, strain kar3, active compounds read low 0.989 | S. cerevisiae deletion strains, locus YPR163C, strain tif3, active compounds read low 0.98 | S. cerevisiae deletion strains, locus YPR167C, strain met16, active compounds read low 0.999 | S. cerevisiae deletion strains, strain wtn01, active compounds read low 0.98 | S. cerevisiae strains, strain wild type, active compounds read low 1.01
